Measurements reported in the supplement of paper PMC10941209.

System: HFF
Assay: cell viability relative to DMSO control; higher = less cytotoxic
Settings: 1 µM; 72 h
Procedure: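 Single-dose cytotoxicity screen of the MMV Pandemic Response Box at 1 uM on human foreskin fibroblasts (HFF), 72 h at 37 C. Viability measured by MTT (OD 550 nm) and normalised to the DMSO control (% survival).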

SMILES	cell viability [%]
COc1cc(C(C)(C)CCCC(C)C)cc(OC)c1OC	61
COc1ccccc1CN[C@H]1C2CCN(CC2)[C@H]1C(c1ccccc1)c1ccccc1	58.7
NC1(C(=O)O)CCP(=O)(O)CC1 (stereo not drawn)	63.1
COC(=O)Nc1nc2ccccc2[nH]1	66.4
CC(C)Oc1cccc(NC(=O)c2ccccc2C(F)(F)F)c1	70.5
O=C(NC12CC3CC(CC(C3)C1)C2)c1cc2ccccc2[nH]1	83.6
Nc1c(C(=O)NCc2ccco2)c2nc3ccccc3nc2n1CCN1CCCCC1	64.1
CCCCc1ccc(C(=O)O)nc1	56.4
CCN1CCN(Cc2nc3ccc([N+](=O)[O-])cc3c(=O)n2-c2ccccc2F)CC1	62.2
C[C@H]1CC[C@]2(NC1)O[C@H]1C[C@H]3[C@@H]4CC[C@H]5C[C@@H](O)CC[C@]5(C)[C@H]4CC[C@]3(C)[C@H]1[C@@H]2C	73.1
C[N+]1(C)CCCC(OC(=O)C(O)(c2ccccc2)c2ccccc2)C1 (stereo not drawn)	69.6
CN1C(=O)C(c2ccccc2)C(=O)N(c2ccccc2)c2cc(C(F)(F)F)ccc21 (stereo not drawn)	66.3
C[C@@]1(O)[C@H](O)[C@@H](CO)O[C@H]1n1ccc2c(N)ncnc21	68.5
